The structures appear in SMILES notation.

This experiment concerns HepG2. Briefly: GSK_TCMDC: Percent inhibition of human HepG2 cell line. Test compounds present at 10uM. The experiment is classed as functional.
On to `COc1nc2c(CCN3CC[C@@H](NCc4cc(C#N)c5c(c4)CCO5)[C@@H](O)C3)ccnc2cc1F.Cl`, for which the Inhibition – broadly, the share of the control response that was lost under treatment – is given as 21%.
`O=C(/C=C/c1ccccc1O)N1CCC(CCN2CCC(c3c[nH]c4ccccc34)CC2)CC1` returned an Inhibition of 46%.
`COc1cc(CNCCCNc2nc3ncccc3[nH]2)c2[nH]cc(Br)c2c1`: the Inhibition is reported as 12%.
On to `COc1cc(NCC(CN)Cc2ccc3c(c2)OCO3)nc2ccccc12.Cl` (stereo not given), for which the Inhibition stood at 41%.
For the molecule `Cc1cc(C)n2nc(C(=O)Nc3cc(C(F)(F)F)ccc3N3CCOCC3)nc2n1`, the Inhibition is given as 2%.
Molecule `O=C(Cc1ccccc1)NC(Nc1ccc([N+](=O)[O-])cc1)C(Cl)(Cl)Cl` (stereo not given) showed an Inhibition of 21%.
The molecule `CC(C)C[C@H](NC(=O)c1ccc(OCCN2CCOCC2)cc1)C(=O)N[C@H](/C=N/N1CC(=O)NC1=O)CCc1ccccc1` displayed an Inhibition of 10%.
The molecule `O=C(/C=C/c1ccc(C(F)(F)F)cc1)NCCCCCN1CCN(C(=O)Nc2ccc(Cl)c(Cl)c2)CC1` yielded an Inhibition of 37%.
As for `Cc1nnc2c(NC(=O)NC3CCCC3)cc3cc(-c4ccc(CN5CCCCC5)cc4)ccc3n12`, the figure is 100%.
In turn, `Cc1ccc(O)cc1C[C@@H]1C(=O)CC[C@@]2(C)[C@H]1CC[C@]2(C)O` yielded an Inhibition of 4%.
In turn, `COc1ccc2ncc(F)c([C@H](O)CN3CCC(NCc4cc5c(cn4)OCCO5)CC3)c2c1.Cl` showed an Inhibition of 5%.
In the case of `CCOC(=O)c1ccc(NC(=O)N(Cc2ccc(-c3ccc(CN4CCNCC4)cc3)cc2)Cc2cccnc2)cc1.O=C(O)C(F)(F)F`, the Inhibition is 13%.
Take `CCCc1cc(Cc2cnc(N)nc2N)cc(CCC)c1O.Cl`: the Inhibition is 64%.
The molecule `O=C(Cc1ccc(F)cc1)NC1CCN(c2ccnc3cc(Cl)ccc23)C1.O=C(O)C(F)(F)F` (stereo not given) displayed an Inhibition of 0%.
As for `CN1CCOc2ccc(Nc3nnc(-c4cccc(-c5cccnc5)c4)o3)cc2C1`, the figure is 0%.
The figure for `O=C(Nc1ccc2ccccc2c1)N1CCC(NCc2cccc([N+](=O)[O-])c2)CC1.O=C(O)C(F)(F)F` is 0%.
For `Cc1cc(C(=O)Nc2ccc3c(ccn3C3CCCN(Cc4ccc(C(F)(F)F)cc4F)CC3)c2)no1` (stereo not given), the Inhibition is 19%.
In the case of `CC1(C)CCC(C)(C)c2c1ccc(C1CCN(CCCCNC(=O)c3ccc(-c4ccc(Cl)cc4)cc3)CC1)c2O`, the Inhibition worked out at 100%.
Turning to `CCOC(=O)c1c(NC(NC(=O)c2ccc(C(C)(C)C)cc2)C(Cl)(Cl)Cl)sc2c1CCCC2` (stereo not given), the Inhibition is on record as 1%.
`O=C(Nc1ccc(C(F)(F)F)cc1)c1cccc(S(=O)(=O)NC2CCN(CC3CCCCC3)C2)c1.O=C(O)C(F)(F)F` (stereo not given) showed an Inhibition of 32%.
In turn, `Cc1nc(-c2cccc(Nc3nccc(NCC(O)c4cccc(C(F)(F)F)c4)n3)c2)cs1` (stereo not given) had an Inhibition of 14%.
As for `O=C(CN1CCN(C(C(=O)Nc2cc(C(F)(F)F)ccc2Cl)c2ccccc2)CC1)NC1CC1` (stereo not given), the figure is 0%; as for `Nc1cc(-c2ccc3ccccc3c2)nc2ccccc12`, 19%.
For `CN(CCc1ccccc1)c1ncc(-c2ccccc2CNCc2ccccc2O)cn1`, the Inhibition is listed as 10%.
In the case of `COc1ccc(NC(=O)Nc2ccc(-c3cccc(-c4nc5cccc(C)c5[nH]4)c3)cc2)cc1`, the Inhibition was 33%.
`Cc1cc(=O)[nH]c2cc(Nc3ccnc(Nc4cccc(C(N)=O)c4)n3)ccc12.Cl` returned an Inhibition of 27%.
For the molecule `CC(C)COc1ccc(Cl)cc1Cc1nc(-c2nc3ccc(CN(C)C)cc3[nH]2)co1.Cl`, the Inhibition came to 14%.
The figure for `Cc1cccc(C(=O)N2CCN(Cc3cccc(NC(=O)c4cccs4)c3)CC2)c1.O=C(O)C(F)(F)F` is 5%; for `Cc1cc(OCCCN2CCC(NS(=O)(=O)c3ccc(C(F)(F)F)cc3)CC2)c2ccccc2n1` it is 12%; for `CCCCCOc1c(CCC)cc(Cc2cnc(N)nc2N)cc1CCC` it is 58%.
As for `Cc1cnc2ccc(NS(=O)(=O)c3sc4ccc(Cl)cc4c3C)cc2c1N1CCNCC1.Cl`, the figure is 0%; as for `CC(C)(C)c1nn(-c2ccccc2)c2[nH]c(=O)c(CNCCc3ccccc3)cc12`, 0%.
For the molecule `O=C(Nc1ccc(N2CCNCC2)cc1)c1ccn2ncc(-c3cccc(Cl)c3)c2n1`, the Inhibition was found to be 79%.
In turn, `OC(CNc1ccnc(Nc2ccc(Cl)cc2)n1)c1ccccc1C(F)(F)F` (stereo not given) had an Inhibition of 22%.
In turn, `CC(C)NCC(=O)Nc1cccc(C(=O)Nc2cccc(C(F)(F)F)c2)c1` returned an Inhibition of 6%.
Consider `Cc1ccccc1C1CCN(C2CCC(NC(=O)/C=C/c3ccc(Cl)cc3)CC2)CC1` (stereo not given), for which the Inhibition is listed as 78%.
Molecule `Cc1cc(N(C)C)nc(Nc2ccc(NC(=O)c3c(F)cccc3Cl)cc2)n1` gave an Inhibition of 15%.
Take `Cc1ccc2cc(C3NC(=O)c4ccccc4N3)c(Cl)nc2c1` (stereo not given): the Inhibition was determined as 0%.
As for `Cc1[nH]c(C)c(-c2ccc(Oc3cccc(Cl)c3)cc2)c(=O)c1Br`, the figure is 46%.
Molecule `O=C(NCc1cccc(F)c1)Nc1cccc(-c2cccc(-c3nc4cc(C(F)(F)F)ccc4[nH]3)c2)c1` came in with an Inhibition of 55%.

For the origin of these results see ChEMBL document CHEMBL1157539, “Thousands of chemical starting points for antimalarial lead identification” (Nature, 2010).
